The values below come from PubChem BioAssay AID1259240 (Keith Lab, Institute of Cancer Science, University of …, 2017).

Structures are written as SMILES. Unmarked numbers belong to inactive results. The source made the active and inactive calls. Rule as the data show it: active = fold change mostly below about -2 (no sharp cut-off); inactive = mostly above about -1.8.

The test is described as follows: TERT promoter activity modulators, primary screen, cell-based, luciferase reporter, human (AID 1259240). Conditions: A2780 TERT promoter luciferase reporter, 16 h; at 20 µM, fold versus average of vehicle-only wells. Background: Reporter assays use an easily measured gene product as a stand-in for the process of interest.
`Cc1ccc(N2C(=O)c3n[nH]c(C)c3C2c2ccccc2F)cc1` (centres undefined): the fold change is 1.63.

For `CCC(=O)OCCNc1cc(N2CCCC2)c2noc3c2c1C(=O)c1ccccc1-3`, the fold change is 2.08 (active).

Regarding `COCCNC(=O)CCSc1nc(-c2ccc3c(c2)OCO3)cc(C(F)(F)F)n1`, the fold change was -1.36.

On to `CCc1nnc(NC(=O)CSc2ncnc3ccccc23)s1`, for which the fold change is 1.11.

For the compound `CCOC(=O)C1CCCN(c2c(NCC3COc4ccccc4O3)c(=O)c2=O)C1` (centres undefined), the fold change was 1.35.

For the compound `Brc1c(C[n+]2ccccc2)nc2ccccn12`, the fold change is -1.91.

As for `CN(CC(=O)NC(C)(C)C)S(=O)(=O)c1ccc2c(c1)c(=O)n(C)c(=O)n2C`, the fold change was -1.36.

As for `O=C(CSc1nnc2ccc3ccccc3n12)Nc1ccc2c(c1)OCCO2`, the fold change was 1.3.

On to `O=C(NCCCN1CCCCC1)C1CCC(CNS(=O)(=O)c2cccc3nsnc23)CC1` (centres undefined), for which the fold change was -1.15.

Turning to `Cc1nc2c(-c3ccc(F)cc3)c(C)nn2c(C)c1CCC(=O)NCc1ccc2c(c1)OCO2`, the fold change is 1.02.

In the case of `CCOC(=O)c1nn(-c2ccc(OC)cc2)c(=O)c2c(NC(C)=O)scc12`, the fold change is 1.14.

For `CCS(=O)(=O)N1CCN(Cc2c[nH]c3ccccc23)CC1`, the fold change is -1.08.

Consider `COC(=O)CCn1nc(-c2ccc(Cl)cc2)c2ccccc2c1=O`, for which the fold change was -1.07.

As for `c1ccc2c(NCCCN3CCOCC3)c3c(nc2c1)CCCC3`, the fold change is -1.45.

For the compound `Cc1cc(C)cc(N2CN=c3s/c(=C4\C(=O)Nc5ccccc54)c(=O)n3C2)c1`, the fold change was -1.15.

Take `CCCC1=NN2C(=N)/C(=C\c3ccc(SCc4ccco4)o3)C(=O)N=C2S1`: the fold change is -1.68.

For `O=C(CN1C(=O)COc2ccc(S(=O)(=O)N3CCOCC3)cc21)NCc1ccc2c(c1)OCO2`, the fold change was 1.18.

In the case of `Cn1c(=O)cc(SCC(=O)Nc2nc3ccccc3[nH]2)c2ccccc21`, the fold change is -1.01.

Take `Cc1ccc(N2CCN(c3cc(C)nc4ncnn34)CC2)c(C)c1`: the fold change is -1.38.

Take `CCc1c2c(nc3sc(C(=O)NCc4ccc5c(c4)OCO5)c(N)c13)CC(C)(C)CC2=O`: the fold change is -1.01.

As for `O=C(CN1C(=O)COc2ccc(S(=O)(=O)N3CCOCC3)cc21)N1CCOCC1`, the fold change is -2.24 (active).

In the case of `COc1ccc(C2C3C(=O)N(C(C)C)C(=O)C3ON2c2ccc(Cl)cc2)cc1` (centres undefined), the fold change is -1.62.

Turning to `COc1ccc(OC)c(S(=O)(=O)c2cc3cc(OC)ccc3oc2=O)c1`, the fold change was -1.77.

As to `O=C(CN1C(=O)COc2ccc(S(=O)(=O)N3CCCCCC3)cc21)N1CCC2(CC1)OCCO2`, the fold change is -1.25.

For `COC(=O)c1ccc(C2NC(=O)c3n[nH]c(C)c32)cc1` (centres undefined), the fold change was -1.08.

As to `O=C1Nc2ccc(Br)cc2/C1=C\c1nc2ccccc2c(=O)n1-c1cccc(C(=O)O)c1`, the outcome was inactive.

As for `COc1cc2c(cc1OC)C(c1ccc(C)c(Br)c1)CC(=O)N2` (centres undefined), the fold change was -1.04.

For the compound `CCN1C(=O)N(CC)C2C1N(C(C)=O)C(=O)N2C(C)=O` (centres undefined), the fold change is -1.76.

Regarding `CCN(Cc1ccccc1)C(=O)C1CCCN1S(=O)(=O)c1cccc2nsnc12` (centres undefined), the fold change is 1.58.

For `CSc1cccc(NC(=O)C2CCN(S(=O)(=O)c3ccc4c(c3)oc(=O)n4C)CC2)c1`, the fold change is -1.36.

Consider `CCOC(=O)C1=C(CS(=O)(=O)c2ccc(C)c(C)c2)NC(=O)NC1c1ccc(O)c(OC)c1` (centres undefined), for which the fold change was 1.22.

`COc1cc2[nH]c(=O)n(CC3CCCO3)c(=O)c2cc1OC` (centres undefined): the fold change was 1.01.

For the compound `Cc1nc(SCC(=O)NCC2CCCO2)c2c(=O)n(C)c(=O)n(C)c2n1` (centres undefined), the fold change was 1.01.

Regarding `O=C(CC1(O)C(=O)Nc2ccc(Br)cc21)c1cccs1` (centres undefined), the fold change is -6.1 (active).

Consider `CN(C)CCNC(=O)C(=O)Nc1ccc2nc3n(c(=O)c2c1)CCCCC3`, for which the fold change was 1.06.

With `CC(C)Oc1ccc(-c2cc(C(F)(F)F)n3ncc(C#N)c3n2)cc1`, the fold change is -2.17 (active).

`CCN1CCCC1CNC(=O)CN1C(=O)COc2ccc(S(=O)(=O)N3CCC(C)CC3)cc21` (centres undefined): the fold change is 1.28.

`O=C(Cn1ncc2c3ccccc3n(Cc3ccccc3)c2c1=O)N1CCCC1`: the fold change was -1.21.

On to `CCOC(=O)c1c(CN2CCOCC2)oc2ccc(OC)cc12`, for which the fold change was -1.29.
